Compound activity deposited in PubChem by National Center for Advancing Translational Sciences (NCATS).
IMPase Li inh = qHTS Assay for Identifying the Cell-Membrane Permeable IMPase Inhibitors: Potentiation with Lithium; CHO-M1 cells, IP1 TR-FRET (IP-One), carbachol + lithium; Potency, µM (titrated, usually from 59.4 µM), inactives show at the top dose activity, negative = IMPase inhibition, actives largely listed as inhibitors; 210,000 compounds, 0.35% hits;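 also: IP1 builds up when IMPase is blocked and the TR-FRET signal falls; potency is read from the fitted curve at half-maximal effect; plate controls were basal vehicle for no effect and high inhibitor control for full effect; nearly all actives have a fitted effect of over 50% in size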
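Test compounds were applied to CHO-M1 cells previously cultured for 16–30 h at 2000 per well. A small lithium amount accompanied them; after 30 min at 37C, IP1 was quantified by TR-FRET.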
HTT cytoprotect = qHTS Multiplex Assay to Identify Dual Action Probes in a Cell Model of Huntington: Cytoprotection (ATP). PC12 HTT-Q103 induced, cytoprotection, ATP luminescence, 40 h. Potency, µM (highest dose often 56.4 µM), for the others: cytoprotection (ATP increase), usual class: activators. 230,000 compounds, 0.14% hits; also: potency is read from the fitted curve at half-maximal effect; % of control where 0% means no effect; nearly all actives have a fitted effect of over 45% in size
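PC12 cells with ecdysone-inducible HTT exon 1 Q103-GFP, induced with 100 nM tebufenozide and co-treated with library compounds in a dose series (1536-well, 1500 cells/well). Cytoprotection read as ATP content by ATPlite luminescence.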
HPGD inh = qHTS Assay for Inhibitors of HPGD (15-Hydroxyprostaglandin Dehydrogenase); purified HPGD, NADH fluorescence kinetic, PGE2 substrate; Potency, µM, for inactives: at the top dose activity change, negative = inhibition, hits mostly inhibitors; 15-hydroxyprostaglandin dehydrogenase [NAD(+)] (Homo sapiens), P15428; 150,000 compounds, 4.3% hits; active = well fitted inhibition curve with a large enough effect, not every such curve was filed as active; inconclusive = small, poorly fitted or top-dose-only effect, or another doubt; inactive = no such curve, though single readings can be large or run the other way; also: potency is read from the fitted curve at half-maximal effect; % is scaled to controls: 0 for no effect and ±100 for the full control effect
Target sequence (P15428 whole entry, looked up): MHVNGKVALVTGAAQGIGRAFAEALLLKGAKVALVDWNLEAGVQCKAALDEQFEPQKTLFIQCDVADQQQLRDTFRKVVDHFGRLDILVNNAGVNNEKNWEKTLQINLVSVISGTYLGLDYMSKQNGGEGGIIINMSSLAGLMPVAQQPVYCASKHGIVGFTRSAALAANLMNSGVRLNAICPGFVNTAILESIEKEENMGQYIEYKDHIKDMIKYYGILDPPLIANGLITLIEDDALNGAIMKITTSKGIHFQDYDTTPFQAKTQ
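20 nM HPGD preincubated 15 min at room temperature with compound in 50 mM Tris-HCl pH 8, 0.01% Tween 20. Started with 1 mM NAD+ and 30 uM prostaglandin E2; NADH fluorescence (360/450 nm) read 5 times over 30-s intervals, last minus first.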
ALDH1A1 inh = qHTS Assay for Inhibitors of Aldehyde Dehydrogenase 1 (ALDH1A1). Aldehyde dehydrogenase 1A1 (Homo sapiens), P00352. Purified ALDH1A1, NADH fluorescence, propionaldehyde substrate. Potency, µM (titrated, usually from 75.3 µM), without a hit: at the highest dose activity, negative = inhibition, usual class: inhibitors. 220,000 compounds, 7.3% hits; active = well fitted inhibition curve with a large enough effect, not every such curve was filed as active; inconclusive = small, poorly fitted or top-dose-only effect, or another doubt; inactive = no such curve, though single readings can be large or run the other way;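 also: potency is read from the fitted curve at half-maximal effect; plate controls were no enzyme wells and a reference inhibitor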
HTT aggregate = qHTS Multiplex Assay to Identify Dual Action Probes in a Cell Model of Huntington: Aggregate Formation (GFP); PC12 HttQ103-GFP aggregates, Acumen cytometry, 40 h; Potency, µM (highest dose often 46.1 µM), inactives show at the highest dose activity change, negative = inhibition, hits mostly inhibitors; AID 1688, 2009; 220,000 compounds, 1.1% hits; also: potency is read from the fitted curve at half-maximal effect; % is scaled to controls: 0 for no effect and ±100 for the full control effect; nearly all actives have a fitted effect of over 60% in size
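Inducible Q103 Huntingtin exon 1–GFP PC12 line, 1500 cells/well in phenol red free DMEM with 5% equine and 5% calf serum. Tebufenozide 100 nM induced expression; compounds titrated; aggregates quantified by cytometry.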
IMPase cell inh = qHTS Assay for Identifying the Cell-Membrane Permeable IMPase Inhibitors; CHO-M1 cells, IP1 accumulation, HTRF TR-FRET ratio; inhibition (IP1 accumulation), % at 46.1 µM; AID 901, 2007; Inositol monophosphatase 1 (Rattus norvegicus), P97697; 120,000 tested, under 10 active; active = well fitted curve in the direction sought with a large enough effect in the signal ratio, not every such curve was filed as active; inconclusive = small, poorly fitted or top-dose-only effect, or a change in a side signal; inactive = no such curve, though single readings can be large or run the other way; the % refers to the signal ratio;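 also: cells stimulated with carbachol in lithium chloride buffer; plate controls were DMSO basal wells for no effect and reference inhibitor wells for full effect; higher means more IMPase inhibition seen as more IP1 and lower FRET ratio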
Target sequence (P97697 whole entry, looked up): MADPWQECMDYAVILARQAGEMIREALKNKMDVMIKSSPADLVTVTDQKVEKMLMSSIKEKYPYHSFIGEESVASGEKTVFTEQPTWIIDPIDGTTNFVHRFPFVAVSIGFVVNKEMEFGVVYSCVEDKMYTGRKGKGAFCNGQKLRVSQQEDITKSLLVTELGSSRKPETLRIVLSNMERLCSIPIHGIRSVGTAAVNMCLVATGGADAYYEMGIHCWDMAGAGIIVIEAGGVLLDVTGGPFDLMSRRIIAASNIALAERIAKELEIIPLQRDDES
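CHO-M1, 2000 cells/well, cultured 16–30 h; cpd up to 46 uM; carbachol (50 uM solution, stimulation buffer w/ 50 mM LiCl, pH 7.4), 30 min 37C; IP-One TR-FRET, 10 min RT; Ex 320/Em 665, 620; Hill-fit AC50.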
* = called active by the depositor; ? = inconclusive; · = no result shown; ! = not confirmed by another sample; [ ] = dose if it differs, or a comment. This is a sample that favours compounds with a hit; in the whole collection about 9.4% have one here. Unless noted, calls follow the shape of the dose curve; as a rule, active = well fitted curve in the direction sought with a large enough effect; inconclusive = small, poorly fitted or top-dose-only effect, or another doubt; inactive = no such curve, though single readings can be large; an effect the other way counts as inactive or inconclusive.

SMILES	IMPase Li inh	HTT cytoprotect	HPGD inh	ALDH1A1 inh	HTT aggregate	IMPase cell inh
CC1(C)CC(N=C=O)CC(C)(CN=C=O)C1 (stereo not drawn)	17%	9%	-4%	?	·	·
Nc1ccc(C(=O)C[C@H](N)C(=O)O)cc1O	-2%	12%[10 µM]	-5%	-3%[13.5 µM]	·	·
COc1cc(/C=C2/S/C(=N/S(=O)(=O)c3ccccc3)NC2=O)c([N+](=O)[O-])cc1OC	32%[38.3 µM]	-5%	5µM*	-3%	?	-1
Cc1ccc(CSc2nnc(C)c(=O)[nH]2)cc1	-1%	-75%	·	11%	-5%	·
COc1ccccc1CCn1c(=O)c(-c2ccc(F)c(F)c2)nc2cncnc21	17%	18%	·	3%	·	·
CCOC(=O)C1=C(C)C(c2cccc(Oc3ccccc3)c2)NC(=S)N1 (stereo not drawn)	15%	·	-10%	0.56µM*	?	·
Cc1ccc(C(=O)NNC(=S)NC(=O)COc2ccccc2)cc1	30%[38.3 µM]	-21%	-15%	18µM*	0%	2
COCC1=Cc2cc3c(cc2C(C(C(=O)OC)C(=O)OC)N1C(=O)OC)OCO3 (stereo not drawn)	4%	-32%	0%	-5%	·	·
Cc1cnc(CNc2cc(-c3cccc(NS(C)(=O)=O)c3)ncn2)cn1	1%	-45%	·	-7%	·	·
CCCOc1ccc(N2CC(C(=O)Nc3cccc(Cl)c3Cl)CC2=O)cc1 (stereo not drawn)	·	·	·	·	·	-16
O=c1c2c3c(sc2n(CCN2CCOCC2)c(=O)n1Cc1ccco1)CCCCC3	14%[38.3 µM]	6%	-14%	7.9µM*	?	2
COc1ccc(C2C(CC(=O)O)=C(O)C(=O)N2c2ccccc2)cc1 (stereo not drawn)	11%[38.3 µM]	-25%	-23%	18µM*	18%	0
O=C(Nc1nnc(-c2ccc(Cl)cc2)o1)Nc1ccccc1F	·	1%[10 µM]	·	·	3%[9.22 µM]	·
COC(=O)C1=C(C)NC(C)=C(C(=O)OC)C1c1ccc(-c2cc(Cl)ccc2Cl)o1	7%	17%[10 µM]	-25%	?	14%	-1
O=C1c2ccccc2NC(c2ccc(O)cc2)N1Cc1ccco1 (stereo not drawn)	3%[38.3 µM]	7%	?	?	1%	-3
O=C(CN1C(=O)S/C(=C/c2ccc(N3CCOCC3)cc2)C1=O)N1CCOCC1	4%	·	-11%	?	-7%	·
COc1ccc(CNC(=O)Cn2cc3c(n2)CCCCC3)cc1	35%[38.3 µM]	11%[10 µM]	1%	1.1µM*	-3%	8
CC(C(=O)O)c1ccc2c(c1)Cc1cccnc1O2 (stereo not drawn)	·	-3%	·	·	-1%	·
CN1c2ccccc2N(C)C1(C)c1ccccc1	4%	-19%[10 µM]	-11%	?	-14%	·
Cc1ccccc1OCC1CO1 (stereo not drawn)	37%	8%	-10%	?	·	·
CC(C)=CC1C=C(C)C(C)C2C(=O)NNC(=O)C12 (stereo not drawn)	11%[38.3 µM]	-3%[10 µM]	-9%	3.5µM*	10%	-9
O=C1C=CC(=O)N1CCNc1ncc(C(F)(F)F)cc1Cl	20%	-7%[10 µM]	·	0.63µM*	?	·
C=C1CSc2nc(=O)c3c4c(sc3n21)CCC4	3%[38.3 µM]	-2%	14µM*	6%	6%	12
O=C(CSc1ccc([N+](=O)[O-])cc1)Nc1cccc(S(=O)(=O)Nc2ccccc2F)c1	24%	-8%[10 µM]	·	5µM*	-24%	·
CSc1nc2ccc(NC(=O)c3ccc(Cl)s3)cc2s1	7%	0%[10 µM]	·	?	-17%[9.22 µM]	·
SMILES	IMPase Li inh	HTT cytoprotect	HPGD inh	ALDH1A1 inh	HTT aggregate	IMPase cell inh
COc1ccc(S(=O)(=O)N2CCCCC2)cc1NS(=O)(=O)c1cc(Cl)ccc1Cl	18%	·	3%	2.2µM*	-3%	·
CCCCCCC/C=C/C1=CC2(C)CC1(C)C(CCCCCCC)CC2=O (stereo not drawn)	·	-7%[10 µM]	·	-5%[13.5 µM]	·	·
O=[N+]([O-])c1ccc(N2CCN(C(=S)Nc3ccc(F)cc3)CC2)cc1	25%	-49%	·	?	?	·
CCCCCCCCOC(=O)CCc1c(C)[nH]c(=S)[nH]c1=O	-2%[38.3 µM]	-19%	-9%	2µM*	0%	5
CC(=O)Oc1cccc(N2C(=O)c3ccc(C(=O)Nc4cccnc4)cc3C2=O)c1	-1%	-27%	·	18µM*	3%	·
O=C1CC(c2ccccc2)CC2=C1C(c1ccccn1)Nc1ccccc1N2 (stereo not drawn)	18%[38.3 µM]	3%	-5%	-2%	?	10
CC(C)C(=O)Nc1ccc(NC(=O)c2ccco2)cn1	·	-20%[10 µM]	·	28µM*	-5%	6
COc1cc(/C=N/NC(=O)CSc2cc(C)c(Br)cc2C)ccc1O	42%[38.3 µM]	3%	-13%	0%	?	3
COc1ccc(C(=O)OCC(=O)c2cc(OC)ccc2OC)c(OC)c1	-1%[38.3 µM]	-11%[10 µM]	-12%	-10%	17%	-3
Cc1cc(C(=O)Nn2c(C3CCCCC3)nc3ccccc3c2=O)ccc1[N+](=O)[O-]	6%	-16%[10 µM]	-5%	22µM*	?	·
O=C(CSc1nnc(-c2ccccn2)n1Cc1ccco1)c1ccc(Cl)cc1	-9%[38.3 µM]	-20%	?	20µM*	22%	1
CCc1ccc(C2CC(=O)c3c([nH]c(C(=O)OC4CCCC4)c3C)C2)cc1 (stereo not drawn)	·	·	·	·	·	7
COc1ccc(C(=O)c2coc3ccc(O)c(CN4CCCCC4)c23)cc1	55%[38.3 µM]	-11%[10 µM]	-17%	13µM*	-10%	7
COC(=O)c1c(NC(=O)CC2SC(N)=NC2=O)sc2c1CCCC2 (stereo not drawn)	4%	-7%[10 µM]	-15%	25µM*	?	-13
COc1ccccc1CN(CC(=O)NCc1ccco1)C(=O)CNS(=O)(=O)c1ccc(C)cc1	10%[38.3 µM]	-18%[10 µM]	3%	22µM*	0%	5
COc1cc(/C=N/NC(=O)CC2(C)OCCCO2)ccc1OCc1ccc(Cl)cc1Cl	8%	14%[10 µM]	-22%	0%	-1%	·
Cc1ccc(S(=O)(=O)N(CC(=O)O)Cc2cccc(C)c2)cc1	·	·	4%	-3%	·	·
O=C(Nc1ccccc1)C1=C(c2ccccc2)S(=O)(=O)CCS1(=O)=O	22%	-162%	·	?	5µM*	·
COCCn1c(C)cc(/C=C2\NC(=S)N(C)C2=O)c1C	37%	·	20µM*	16µM*	-3%	·
N#CC(=C=[N-])c1nc2ccccc2nc1-[n+]1cccc(NC(=O)c2ccccc2)c1	·	-15%[10 µM]	·	14µM*!	12%[9.22 µM]	·
CCO	14%	-8%	-5%	?	·	·
CCCCCC(=O)c1cc(CC(C(=O)OC)C(=O)OC)cc2cc(OC)c(OC)cc12	·	2%[10 µM]	·	?	·	·
